Common to all, as to test: DAPPL (digital affinity profiling via proximity ligation, sequencing); 10 mM Tris-HCl pH 7.5, 50 mM NaCl, 1 mM DTT, 4% glycerol, room temperature, 30 min; GST-TFs on glutathione beads, 16-mer random dsDNA library, 0.1% formaldehyde crosslink after washing; high values mean tight binding
Holding throughout (conditions): protein: recombinant; tags: N-terminal GST; dsDNA, one strand shown

In one assay the target is T1, ERF (Homo sapiens, UniProt P50548 1-548).
T1 sequence: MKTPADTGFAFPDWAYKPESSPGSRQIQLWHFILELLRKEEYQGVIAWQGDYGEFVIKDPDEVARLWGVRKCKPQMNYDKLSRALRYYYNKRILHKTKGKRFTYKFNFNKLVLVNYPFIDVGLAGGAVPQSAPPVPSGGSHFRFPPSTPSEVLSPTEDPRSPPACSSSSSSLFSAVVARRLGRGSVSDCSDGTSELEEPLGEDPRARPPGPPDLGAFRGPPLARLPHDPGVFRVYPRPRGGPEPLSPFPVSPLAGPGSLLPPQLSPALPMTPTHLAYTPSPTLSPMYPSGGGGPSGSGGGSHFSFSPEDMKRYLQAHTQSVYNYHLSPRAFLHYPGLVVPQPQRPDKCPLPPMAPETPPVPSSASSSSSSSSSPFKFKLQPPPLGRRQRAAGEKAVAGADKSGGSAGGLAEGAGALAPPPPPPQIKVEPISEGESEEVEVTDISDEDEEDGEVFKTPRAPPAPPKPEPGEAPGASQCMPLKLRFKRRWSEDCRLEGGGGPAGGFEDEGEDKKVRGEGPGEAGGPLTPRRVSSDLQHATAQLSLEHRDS
An outline of the steps: (§1)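 In yeast, human transcription factors were expressed with a GST fusion, then pulled down on glutathione beads and given DNA barcodes. Pooled with a tag-only sample, they were exposed to 200 nmole of a 16-mer random double-stranded DNA library (Tris/NaCl/DTT/glycerol buffer, room temperature, 30 min), washed, crosslinked with 0.1% formaldehyde, proximity-ligated using BsaI/T4 ligase for 1 h at 37 °C, PCR-amplified and read on an Illumina NextSeq500. Each hexamer's frequency of reads for a factor, divided by the matching frequency for the tag-only sample, gives the binding signal.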

In another assay the target is T2, ETV3L (Homo sapiens, UniProt Q6ZN32 1-361).
T2 sequence: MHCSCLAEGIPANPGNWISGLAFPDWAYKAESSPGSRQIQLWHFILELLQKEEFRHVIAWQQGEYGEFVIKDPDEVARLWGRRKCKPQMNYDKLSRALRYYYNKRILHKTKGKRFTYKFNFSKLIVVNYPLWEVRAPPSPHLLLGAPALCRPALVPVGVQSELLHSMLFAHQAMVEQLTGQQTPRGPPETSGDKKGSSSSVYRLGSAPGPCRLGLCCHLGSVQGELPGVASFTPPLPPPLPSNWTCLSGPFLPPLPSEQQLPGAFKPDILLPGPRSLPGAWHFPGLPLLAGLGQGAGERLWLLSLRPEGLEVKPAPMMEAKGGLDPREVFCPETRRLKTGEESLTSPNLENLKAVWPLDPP
An outline of the steps: as §1

The target of the next assay is T3, ETS2 (Homo sapiens, UniProt P15036 1-469).
T3 sequence: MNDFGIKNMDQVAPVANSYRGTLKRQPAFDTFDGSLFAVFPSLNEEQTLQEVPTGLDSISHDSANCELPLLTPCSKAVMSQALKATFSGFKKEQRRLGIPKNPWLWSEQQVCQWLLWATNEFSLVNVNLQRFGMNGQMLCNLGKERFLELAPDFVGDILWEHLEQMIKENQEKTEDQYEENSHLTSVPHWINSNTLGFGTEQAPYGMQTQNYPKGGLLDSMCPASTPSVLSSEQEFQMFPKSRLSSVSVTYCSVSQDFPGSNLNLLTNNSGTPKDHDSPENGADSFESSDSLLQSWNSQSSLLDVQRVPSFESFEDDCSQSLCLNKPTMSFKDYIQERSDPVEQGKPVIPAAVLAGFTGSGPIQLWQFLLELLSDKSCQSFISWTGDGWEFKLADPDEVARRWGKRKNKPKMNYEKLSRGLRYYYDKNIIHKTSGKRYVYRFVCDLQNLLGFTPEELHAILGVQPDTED
Summed up: as §1

For a further assay, the target named is T4, SPDEF (Homo sapiens, UniProt O95238 1-335).
T4 sequence: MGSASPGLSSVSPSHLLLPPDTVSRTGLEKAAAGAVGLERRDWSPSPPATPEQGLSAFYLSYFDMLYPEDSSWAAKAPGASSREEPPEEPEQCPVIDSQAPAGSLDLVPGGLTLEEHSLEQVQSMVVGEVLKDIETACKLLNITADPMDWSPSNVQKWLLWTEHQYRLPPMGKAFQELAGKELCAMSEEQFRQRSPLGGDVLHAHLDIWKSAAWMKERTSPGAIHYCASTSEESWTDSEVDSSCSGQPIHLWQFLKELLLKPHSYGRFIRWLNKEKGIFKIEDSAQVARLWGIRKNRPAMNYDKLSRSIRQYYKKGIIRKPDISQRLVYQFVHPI
An outline of the steps:
as §1

The next assay has as its target T5, ETV7 (Homo sapiens, UniProt Q9Y603 1-341).
T5 sequence: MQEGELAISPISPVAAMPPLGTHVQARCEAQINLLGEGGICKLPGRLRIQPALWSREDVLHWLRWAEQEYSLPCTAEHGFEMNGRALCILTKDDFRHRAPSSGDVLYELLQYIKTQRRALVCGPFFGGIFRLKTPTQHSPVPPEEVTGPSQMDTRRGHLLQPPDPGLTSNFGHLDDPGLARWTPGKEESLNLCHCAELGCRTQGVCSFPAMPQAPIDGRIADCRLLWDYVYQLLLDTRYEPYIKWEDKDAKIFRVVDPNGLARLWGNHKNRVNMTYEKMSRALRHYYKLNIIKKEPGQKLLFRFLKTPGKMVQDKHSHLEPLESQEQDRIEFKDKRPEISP
An outline of the steps: as §1

For a further assay, the target named is T6, ELF5 (Homo sapiens, UniProt Q9UKW6-2 1-255).
T6 sequence: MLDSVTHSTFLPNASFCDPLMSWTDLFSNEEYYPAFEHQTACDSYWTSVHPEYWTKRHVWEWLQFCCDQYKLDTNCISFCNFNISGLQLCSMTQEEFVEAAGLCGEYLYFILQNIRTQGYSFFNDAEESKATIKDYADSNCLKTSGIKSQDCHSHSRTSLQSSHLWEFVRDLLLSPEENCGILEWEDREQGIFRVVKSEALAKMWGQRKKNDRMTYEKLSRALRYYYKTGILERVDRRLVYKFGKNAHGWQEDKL
Summed up: as §1

The target of a further assay is T7, ETV3 (Homo sapiens, UniProt P41162-2 1-143).
T7 sequence: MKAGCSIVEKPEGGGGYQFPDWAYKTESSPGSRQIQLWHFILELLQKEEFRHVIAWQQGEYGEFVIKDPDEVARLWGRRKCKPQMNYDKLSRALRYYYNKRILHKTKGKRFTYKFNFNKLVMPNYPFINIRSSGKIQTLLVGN
Summed up: as §1

Another assay addresses ETV6 (Homo sapiens, UniProt P41212 1-452). Summed up: as §1

Sequence of ETV6 (P41212 whole entry): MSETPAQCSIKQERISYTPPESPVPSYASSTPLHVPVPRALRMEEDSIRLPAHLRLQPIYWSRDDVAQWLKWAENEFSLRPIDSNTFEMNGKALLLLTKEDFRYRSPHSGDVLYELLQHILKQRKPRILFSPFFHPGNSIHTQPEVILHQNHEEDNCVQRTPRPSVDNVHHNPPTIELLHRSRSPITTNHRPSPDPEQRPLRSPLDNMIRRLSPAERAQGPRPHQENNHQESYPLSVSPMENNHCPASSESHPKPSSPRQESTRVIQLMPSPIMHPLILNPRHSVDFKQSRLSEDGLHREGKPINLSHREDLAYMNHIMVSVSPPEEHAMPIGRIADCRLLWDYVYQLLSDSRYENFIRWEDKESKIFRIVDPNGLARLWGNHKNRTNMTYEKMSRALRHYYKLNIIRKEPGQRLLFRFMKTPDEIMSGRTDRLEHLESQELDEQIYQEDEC

Turning to CTTTAG, the binding signal was 1.16 fold enrichment (6-mer frequency, TF over GST control) with ERF; 1.23 fold enrichment (6-mer frequency, TF over GST control) with ETV3L; 1.17 fold enrichment (6-mer frequency, TF over GST control) with ETS2; 1.02 fold enrichment (6-mer frequency, TF over GST control) in the assay with SPDEF; 1.2 fold enrichment (6-mer frequency, TF over GST control) with ETV7; 1.05 fold enrichment (6-mer frequency, TF over GST control) with ELF5. The binding signal in the assay with ETV3 is 1.28 fold enrichment (6-mer frequency, TF over GST control); with ETV6, 1.21 fold enrichment (6-mer frequency, TF over GST control).

For the sequence GTTGCA, the binding signal with ERF was 1.13 fold enrichment (6-mer frequency, TF over GST control); with ETV3L, 1.19 fold enrichment (6-mer frequency, TF over GST control); with ETS2 it was 1.17 fold enrichment (6-mer frequency, TF over GST control); in the assay with SPDEF, 1.17 fold enrichment (6-mer frequency, TF over GST control); in the assay with ETV7, 1.15 fold enrichment (6-mer frequency, TF over GST control); in the assay with ELF5, 1.1 fold enrichment (6-mer frequency, TF over GST control). The binding signal is 1.14 fold enrichment (6-mer frequency, TF over GST control) with ETV3 and 1.11 fold enrichment (6-mer frequency, TF over GST control) with ETV6.

Consider GGTTCC, for which the binding signal with ERF was 1.35 fold enrichment (6-mer frequency, TF over GST control); with ETV3L it was 1.46 fold enrichment (6-mer frequency, TF over GST control); with ETS2, 1.59 fold enrichment (6-mer frequency, TF over GST control); with SPDEF, 1.84 fold enrichment (6-mer frequency, TF over GST control); with ETV7, 1.47 fold enrichment (6-mer frequency, TF over GST control); in the assay with ELF5 it was 1.75 fold enrichment (6-mer frequency, TF over GST control). The binding signal in the assay with ETV3 is 1.71 fold enrichment (6-mer frequency, TF over GST control); with ETV6 it was 1.55 fold enrichment (6-mer frequency, TF over GST control).

For CCCTTT, the binding signal is 1.42 fold enrichment (6-mer frequency, TF over GST control) in the assay with ERF; 1.51 fold enrichment (6-mer frequency, TF over GST control) with ETV3L; 1.37 fold enrichment (6-mer frequency, TF over GST control) with ETS2; 1.51 fold enrichment (6-mer frequency, TF over GST control) in the assay with SPDEF; 1.34 fold enrichment (6-mer frequency, TF over GST control) in the assay with ETV7; 1.52 fold enrichment (6-mer frequency, TF over GST control) with ELF5. For the same sequence, the binding signal is 1.36 fold enrichment (6-mer frequency, TF over GST control) with ETV3 and 1.4 fold enrichment (6-mer frequency, TF over GST control) in the assay with ETV6.

Regarding ATTGGG, the binding signal with ERF is 1.31 fold enrichment (6-mer frequency, TF over GST control); in the assay with ETV3L, 1.15 fold enrichment (6-mer frequency, TF over GST control); in the assay with ETS2, 1.12 fold enrichment (6-mer frequency, TF over GST control); with SPDEF it was 1.19 fold enrichment (6-mer frequency, TF over GST control); in the assay with ETV7 it was 1.11 fold enrichment (6-mer frequency, TF over GST control); in the assay with ELF5 it was 1.11 fold enrichment (6-mer frequency, TF over GST control). Besides, the binding signal in the assay with ETV3 was 1.15 fold enrichment (6-mer frequency, TF over GST control); with ETV6, 1.16 fold enrichment (6-mer frequency, TF over GST control).

As to CCATTG, the binding signal is 1.07 fold enrichment (6-mer frequency, TF over GST control) with ERF; 1.22 fold enrichment (6-mer frequency, TF over GST control) with ETV3L; 1.14 fold enrichment (6-mer frequency, TF over GST control) in the assay with ETS2; 1.02 fold enrichment (6-mer frequency, TF over GST control) in the assay with SPDEF; 1.24 fold enrichment (6-mer frequency, TF over GST control) in the assay with ETV7; 1.19 fold enrichment (6-mer frequency, TF over GST control) in the assay with ELF5. Also, the binding signal in the assay with ETV3 was 1.19 fold enrichment (6-mer frequency, TF over GST control); with ETV6, 1.12 fold enrichment (6-mer frequency, TF over GST control).

The values are drawn from PMC7862700, “An all-to-all approach to the identification of sequence-specific readers for epigenetic DNA modifications on cytosine”.
